Reference: the supplement of paper PMC11417369
± gives the standard deviation of the averaged measurements. Whole data set: some 25,000 sequences, median “ln(normalized median fluorescence intensity)” near 8.9, cut for the highest 2% near 10. The sample as a whole holds a higher share of the highest values than the screen did.

test system: PfAP2-LT AP2 domain (GST-tagged); experiment: gcPBM binding intensity (ln(normalized median fluorescence intensity)); higher = stronger DNA binding
Method in brief: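 Binding of GST-tagged P. falciparum DNA-binding domains, expressed in E. coli and used at about 25 μg on average, was carried out for 1 h in 1× PBS containing 1% milk, 0.2 mg/ml BSA, 0.5% salmon testes DNA and 0.03% Triton X-100. The target was an Agilent 4 × 180k array of primer-extended double-stranded 36-bp intergenic genomic probes plus negative controls, read with Alexa488 anti-GST antibody at 488 nm. Binding intensity is the highest Masliner-normalised natural-log median intensity across replicate spots of either probe orientation.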

Row | Sequence | gcPBM binding intensity (ln)
1 | TTTTTAGAAAAGGTTATAAAAAATTAATTGAAAAAA [GTGCAC_negctrl_site289] | 8.05 ± 0.47
2 | AGGAAAAAAAAAATGTGTACTTAAAAAAAAAAAATT [XGTACX_site1471] | 8.51 ± 0.65
3 | TACAGACAGAAATGCACACACATATTTATATTTATA [CACACA_site7139] | 9.35 ± 0.3
4 | ATTATAGACACGCGCACACACAACAAAAAAAAAAAA [CACACA_site9180] | 9.73 ± 0.61
5 | GAGAAATGGAGACACACACACATATTATATATATAT [CACACA_site1532] | 9.85 ± 0.15
6 | TTTTCCTTTACATAATGTACACAAAAAAAAAAAAAA [XGTACX_site716] | 8.21 ± 0.35
7 | GATGAAAATAGAAATACACACTAAAAAATAAAATTA [CACACA_site4764] | 8.85 ± 0.52
8 | AAAACAAATAGACACGCACACAAAAAAAAAAAAAAA [CACACA_site801] | 9.38 ± 0.6
9 | TATACACCCGGACACACACACATATATATATATATA [CACACA_site5030] | 10.36 ± 0.028
10 | ATTTGGCATAAACACACACACACACCCACCCACATA [CACACA_site8096] | 10.1 ± 0.37
11 | AAGGATATAACATACACACACACACCCATATATATA [CACACA_site4142] | 10.08 ± 0.099
12 | CATCCGTTGATATATGCATGCATATTGTTATTACCA [TGCATGCA_site868] | 9.11 ± 0.36
13 | TATACAGACAGACACACACACATATATATATATATA [CACACA_site1734] | 10.3 ± 0.13
14 | AAAAAAAAAAAATGTGCACACGCGTACACCCAAAAA [CACACA_site8614] | 9.03 ± 0.4
15 | GTTTGAATGGCGCACTGTACACATATATACATATAG [XGTACX_site8619] | 9.13 ± 0.26
16 | ATCAGATATATATATTGTACATTTATATATAAATCA [XGTACX_site1960] | 8.62 ± 0.46
17 | AAAAATAACATATAAACACACATATATATATATATA [CACACA_site3802] | 9.825 ± 0.0071
18 | TAAAAAGGAAGACACACACACACATATATAAATATA [CACACA_site7657] | 10.2 ± 0.34
19 | AAATATTATGTGGCAAGTACATAAAGAAAATGCTTA [XGTACX_site3356] | 8.89 ± 0.56
20 | TAATTTTTGAAACACACACACATATATATATATATA [CACACA_site94] | 9.885 ± 0.0071
21 | TTATATTAAACAAACACACACATATAAATATAAATA [CACACA_site7174] | 9.23 ± 0.3
22 | TAAAAAAAAACATGTGCACACGTTTTATCTACATAA [CACACA_site2336] | 10.1 ± 0.32
23 | TTATATATGTATTAATGTACATAGTTGAGAAAGGTA [XGTACX_site1511] | 8.78 ± 0.34
24 | ATTATGCACCAACACACACACACACCCCTAAAAAAT [CACACA_site2568] | 10.04 ± 0.057

Row | Sequence | gcPBM binding intensity (ln)
25 | AATGGGTAAACATACACACACACATATATATATATA [CACACA_site1991] | 10.2 ± 0.11
26 | CTCCACAAACAAATCGCACACCCAACCCAACATATA [CACACA_site2650] | 9.68 ± 0.34
27 | GCACAAATATATATATATATATATATATATATATAT [GTGCAC_negctrl_site661] | 10.2 ± 0.12
28 | TATAATGATGATGATAGTACGTATTAGTATAAAAAA [XGTACX_site9] | 8.81 ± 0.52
29 | CATTATAAGAAACACACACACATATATATATATATA [CACACA_site1051] | 10.2 ± 0.25
30 | AACATACATAGACACACACACACACGCACACGCACA [CACACA_site6373] | 10.35 ± 0.071
31 | ATTTTAACCAATTATTGTACTTGGTTATTCTTTTTT [XGTACX_site7453] | 8.94 ± 0.45
32 | TAGAATATCCCCTACACACCCAAATAATTTACAAAT [CACACA_site4825] | 9.3 ± 0.35
33 | TACAAAATGGGGAACACACACATATATAAATAAATA [CACACA_site7751] | 9.6 ± 0.63
34 | TATATATATGGACACACACACATATATATATATTTT [CACACA_site5409] | 9.67 ± 0.23
35 | AAGTAATACAACACGCACATATATATATATATATAT [GTGCAC_negctrl_site89] | 10.3 ± 0.25
36 | AATTAACCGAAACACACACACATATATATATATATA [CACACA_site3963] | 10.24 ± 0.064
37 | ATATCTATGTTTATCTCGAATAACTTAAAAAATTAT [CACACA_negctrl_site1131] | 8.45 ± 0.45
38 | AATATACAAATTACAAGTACAAATCAATATTATATG [XGTACX_site7521] | 8.9 ± 0.42
39 | AGAAAAAAAAAAAAAAAACACACGGTACATTCAAAG [CACACA_site2] | 8.84 ± 0.43
40 | AAGACACAAAAACACACACACATACATACATACATA [CACACA_site454] | 9.99 ± 0.31
41 | AAAAAAAAAAAACATACACACAAATAAATACATACA [CACACA_site6073] | 9.23 ± 0.36
42 | AAGTAAAATAAGTATACACACATAAATATGTAAATA [CACACA_site6467] | 9.29 ± 0.4
43 | ATGATTATTTTAAAAAGTACTAATTATTATTTTTTT [XGTACX_site7242] | 8.34 ± 0.47
44 | TACTGATCTTTCTAGGTGCGCTGCTACCATTATCGT [GTGCAC_site9538] | 8.99 ± 0.49
45 | AAAAAAAAAAAACACACACACACACCCATATACATA [CACACA_site2664] | 10.31 ± 0.085
46 | AAAAAATCAAAACACACACACACACCCAAAAAAAAA [CACACA_site1444] | 10.2 ± 0.37
47 | CACATACACCCATACACACACATATATATTAAGATA [CACACA_site4459] | 9.57 ± 0.38
48 | TATTTTTTTAATAACTGTACTTTTTTGTCAAATGGA [XGTACX_site4179] | 8.32 ± 0.49

Row | Sequence | gcPBM binding intensity (ln)
49 | TAAACACCCATATAAACACACATATAAACACCCATA [CACACA_site5382] | 9.4 ± 0.21
50 | AAAAAAGTAAAAAGTGCATGTAAAATATAAGTATCT [TGCATGCA_site55] | 9.18 ± 0.61
51 | ATAATATGAAAACACACACACACACTAGAAAAAAAA [CACACA_site5153] | 10.2 ± 0.27
52 | TACATAAAATATATCACACATATAATATATATATAT [CACACA_site5834] | 8.86 ± 0.35
53 | CATACACCCATACATACACACATACATATATATATA [CACACA_site8591] | 9.62 ± 0.15
54 | ATATATATATGTGGATGTACATATATCTCTTATTAT [XGTACX_site1748] | 9.05 ± 0.42
55 | TTTTTCTAATTATGCACACATATCAAAATATTCAAT [CACACA_site2749] | 8.79 ± 0.46
56 | CATAATACAGATAACACACACAATTATACATAAAAT [CACACA_site5742] | 9.59 ± 0.39
57 | ATAAAATACAGATAAACACACATATAAACACCCATA [CACACA_site5381] | 9.56 ± 0.32
58 | ACCCTATATGTAACTACACACCGCATATTGTTTACT [CACACA_site3071] | 9.46 ± 0.42
59 | CACGCGCACCAACACACACACACACCCATATATATA [CACACA_site2204] | 10.3 ± 0.4
60 | CACAGACACCCATACACACACATACCCATATATATA [CACACA_site5023] | 9.56 ± 0.34
61 | GGGTATATATTATTATGTACACATGTATAAAATAAG [XGTACX_site2633] | 8.8 ± 0.52
62 | AAAAAAAAAAAAAAGACACACATATATATATATATA [CACACA_site633] | 10.1 ± 0.13
63 | AAAATTTATAGTATGGTGCATAAAAATATATATATA | 8.82 ± 0.46
64 | AATTAAATTATAAGCACACACATATATATATATATA [CACACA_site3351] | 9.81 ± 0.057
65 | ATTTTTTTTATTTTTTATATAATTTTTTTATATTAT [CACACA_negctrl_site1521] | 8.69 ± 0.5
66 | TATGAAGACACAAATACACACACTCAAAAAAAAAAA [CACACA_site2660] | 9.41 ± 0.44
67 | ATACCTTCTTTTATGTTTAATTAATATACTTTTTAT [CACACA_negctrl_site1557] | 8.96 ± 0.55
68 | AAGGATCACAGACAAACACACATATATATATATATA [CACACA_site4469] | 10.1 ± 0.16
69 | TATTTATTAATATGTACACACATCAACCATATTAAC [CACACA_site7001] | 9.04 ± 0.29
70 | TATACATATACATATACACACACACCCATAAATAAA [CACACA_site8372] | 9.8 ± 0.22
71 | AAAAAAAAAAGACACACACACACATACACATACATA [CACACA_site7362] | 9.97 ± 0.071
72 | TAAAAAAAAACATGATGTACATAAAATTTTTTACTT [XGTACX_site7056] | 8.59 ± 0.47

Row | Sequence | gcPBM binding intensity (ln)
73 | ATTTTTATTTTATATACACACAATAATAATATAATA [CACACA_site4015] | 8.62 ± 0.36
74 | AAAAAAAAAAAAAACACACACACACCCATACACATA [CACACA_site2860] | 10.19 ± 0.078
75 | AATTTATAAAAGAAGAGGACACATATAAATATAAAT [XGTACX_site59] | 8.78 ± 0.52
76 | ATTTTTTATGGACAAAAGACCTCTGATGTAAATATA [CACACA_negctrl_site1081] | 8.38 ± 0.4
77 | AAAAAGAAAAAACGAAGTACAATTATAAGATTATAT [XGTACX_site410] | 8.86 ± 0.47
78 | TACAGATATAAACACACACACATATATATATATATA [CACACA_site4846] | 10.05 ± 0.092
79 | TTTTTTTTTGTTAGTTGTACGTTAAATGAATTTACT [XGTACX_site7675] | 8.67 ± 0.57
80 | ATTAATAAATAAATGACACACACACCCACAAAAAAA [CACACA_site8839] | 9.9 ± 0.12
81 | ATTCTACACGCACATACACACATATAAATATAAATA [CACACA_site7582] | 9.24 ± 0.35
82 | AGTATACATATATATACACACACATATATATATATA [CACACA_site7883] | 9.805 ± 0.064
83 | ACAAAAGGGGAATACACACACATATATAAATAAATA [CACACA_site7111] | 9.59 ± 0.6
84 | CATTTTTCTATATGTGCATGTAAGATAAGAATAATT [TGCATGCA_site107] | 8.48 ± 0.3
85 | TACACATACAGACATACACACATACACATATACACA [CACACA_site6918] | 9.85 ± 0.23
86 | AATATAAATAAAAACACACACACACCGATATATATA [CACACA_site5283] | 10.2 ± 0.11
87 | AACATATTAATGTACACACACCCACGCACAAACAAA [CACACA_site7320] | 9.765 ± 0.092
88 | AATACCCATATCTTCACACATACATAATAAATTATA [CACACA_site5367] | 8.81 ± 0.36
89 | TAACATATTAATAACATATTTATAATATATTAATAA [TGCATGCA_negctrl_site243] | 8.34 ± 0.43
90 | TACTATAACAGACATACACACAAAAAAAAAAAAAAA [CACACA_site538] | 9.03 ± 0.47
91 | GTACATACATAAAACACACACATATAGATTTATATA [CACACA_site6945] | 9.47 ± 0.33
92 | GTACATATATACATTACACACGGTTTGATTTAAAAA [CACACA_site3379] | 8.98 ± 0.41
93 | TTTTTCAGAAAAGAAACACACATATATATATTTATA [CACACA_site2372] | 8.56 ± 0.43
94 | AAAAGAAAAAGAAAAACACACATAAATATAAATATA [CACACA_site1879] | 8.93 ± 0.64
